High-throughput results (PubChem)
RecA intein inh: blocks M. tuberculosis RecA intein splicing; AID 2221; cell-free RecA intein splicing, fluorescence; inhibition, % (no concentration beside the values); 0.75% of 290,000 active; in the data active = inhibition above about 30%; inconclusive = no clear call, values can overlap the other calls;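 also: 0% = vehicle wells and 100% = reference inhibitor control wells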
PfHsp40 yeast: compounds rescuing yeast from Plasmodium falciparum HSP40 toxicity; S. cerevisiae expressing PfHsp40, growth rescue, ATP luminescence; growth rescue, % at 12.5 µM; 0.68% of 340,000 active; in the data active = growth rescue above about 28%, passing the limit was not always enough; inconclusive = no clear call, values can overlap the other calls;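 also: yeast W303a lacking pdr1 and pdr3 grown in galactose medium; growth measured after three days at 30 °C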
Mtb betalactam: beta-lactam sensitization of Mtb H37Rv. M. tuberculosis H37Rv growth with meropenem, percent inhibition. inhibition, % at 25 µM. 0.27% of 330,000 active. AID 434955; call rule not given here;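 also: growth measured after seven days incubation then overnight dye step; 0% = bacteria only wells and 100% = bacteria with antibiotic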
CCHFV vOTU inh: blocks the CCHF virus ovarian tumor domain protease; CCHFV vOTU protease, Pep-AMC fluorescence; inhibition, % at 11.5 µM; 0.55% of 370,000 active; in the data active = inhibition above about 30%; also: 0% = vehicle wells with enzyme and 100% = no enzyme wells
Mtb hypoxia rep: inhibitors of hypoxia-regulated fluorescent reporter in Mycobacterium tuberculosis; M. tuberculosis hypoxia-regulated fluorescent reporter, fluorescence; 0.1% of 300,000 active; fluorescence inhibition, % (test concentration not listed); in the data active = fluorescence inhibition mostly above about 23%, no sharp cut-off; inactive = mostly below about 17%
* = called active by the depositor; u = inconclusive; x = no result given. A selection: hits, their analogues and other compounds. The true share with any hit is near 1.7%.

SMILES	RecA intein inh	PfHsp40 yeast	Mtb betalactam	CCHFV vOTU inh	Mtb hypoxia rep
COc1ccc(NC(=O)Cc2ccc(Cl)c(Cl)c2)cn1	7	0	2	-12	7
COC(=O)c1c(C)[nH]c(C(=O)C(C)OC(=O)C2CC(=O)N(c3ccc(C)cc3)C2)c1C (stereo unspecified)	x	3	-1	14	7
CCOC(=O)c1sc(-c2ccc(Cl)cc2Cl)nc1O	-141	60*	39	-6	3
O=C(NCCCSc1ccccc1)c1cc(Br)ccc1O	22	196*	33	11	8
CC(C)c1ccc(C(C)NCCS(=O)(=O)c2ccc(Br)cc2)cc1 (stereo unspecified)	5	-1	91	35*	3
COc1ccc(C(=O)NC(=S)NNC(=O)c2ccccc2C)cc1	x	105*	89	-5	-7
Cc1cccc(COc2ccccc2C=NNc2ccc([N+](=O)[O-])cc2)c1	x	x	x	x	2
COc1cccc(Nc2nc(-c3ccccc3)nc3ccccc23)c1	11	38*	90	-4	2
Cc1ccc(C=N/N=C2/NC(=O)C(CC(=O)Nc3ccccc3)S2)o1 (stereo unspecified)	x	x	x	x	3
O=C1C(Cl)=C(Nc2ccccc2)C(=O)c2ccccc21	2	0	1	22	-3
CCOC(=O)CN1C(=O)NC(CCc2ccccc2)C(C(=O)OC)C1C (stereo unspecified)	x	x	x	x	4
Cc1ccccc1CN(C)CCS(=O)(=O)c1cc(Cl)ccc1Cl	7	61*	78	1	x
c1ccc(-c2nc(Sc3ncnc4c3cnn4-c3ccccc3)n[nH]2)cc1	32*	x	93	x	-89
CCOc1ccc(OCCN(C)Cc2ccccc2)cc1	-1	-1	21	12	10
COc1ccc2cnn(CCOc3cc(C)ccc3C(C)C)c(=O)c2c1OC	4	320*	6	-7	-7
CCn1c(-c2cc(-c3ccc(OC(C)C)cc3)nc3ccccc23)n[nH]c1=S	9	-1	45	x	-1
COc1cc2cnc(-c3ccccc3)c(C(=O)c3ccc(F)cc3)c2cc1OC	x	411*	4	5	8
O=C1C=C(c2ccc(CO)cc2)CC(c2ccc3c(c2)OCO3)C1 (stereo unspecified)	x	x	x	x	19
O=C(CSc1ccc(-c2ccccn2)nn1)NC1CCCC1	-2	221*	1	-4	19
Cc1ccccc1OCCC(=O)NNC(=O)c1ccccc1F	x	-1	3	5	33*
CC1(C(=O)NCc2cccc3ccccc23)CCN1Cc1ccc2ccccc2c1 (stereo unspecified)	x	x	x	4	x
Cc1ccc(C=NN(Cc2ccccc2)c2ccccc2)o1	x	x	x	x	4
NC(=O)COc1ccc(C=NNC(=O)CC(=O)NCCc2ccccc2)cc1	x	x	x	x	3
O=C(NN=Cc1ccccc1)c1n[nH]c2c1CCCC2	x	x	x	x	8
CC1(C)CC(=O)C(C=Nc2cccnc2N=CC2=C(O)CC(C)(C)CC2=O)=C(O)C1	x	x	x	x	2
SMILES	RecA intein inh	PfHsp40 yeast	Mtb betalactam	CCHFV vOTU inh	Mtb hypoxia rep
Cc1[nH]c2ccc(C(=O)NC3CCCC3)cc2c1C	x	29*	-1	7	23
CC1CN(C(=O)CCc2ccccc2)C(C)CN1C(=O)CCc1ccccc1 (stereo unspecified)	5	45*	-8	1	10
COc1ccc(-n2c(-c3ccccc3)cc3c2CCCC3=O)cc1	x	134*	4	x	2
COc1ccc(C(C(=O)NC2CCCCC2)N(C(=O)CCl)c2ccc(C)cc2)cc1 (stereo unspecified)	-3	-1	7	1	2
Cc1ccc(C(=O)N2C3CN(C)C(=O)[C@@]2(Cc2ccccc2)C2C(=O)N(Cc4ccccc4)C(=O)C32)cc1 (stereo partly specified)	x	x	x	x	17
Cc1c(C(C)CCCO)oc(=O)c2c1Oc1c(C)c(C(C)CC(C)O)oc(=O)c1C2 (stereo unspecified)	x	x	x	x	5
CC(=O)OCC1=CC2OC(=O)C3=COC(OC4OC(CO)C(O)C(O)C4O)C1C32 (stereo unspecified)	x	x	x	x	13
CNc1ccc(C=C2C=Cc3ccccc32)cc1	x	172*	x	21	2
O=C(N/N=C/c1sc2ccccc2c1O)c1cccc2ccccc12	1	32*	-3	-5	x
O=C(c1cccc(F)c1)N1CCN(C2CCCCC2)CC1	0	54*	21	-7	17
O=C1c2ccccc2NC(c2ccc(-c3ccc(Br)cc3)o2)N1O (stereo unspecified)	2	0	82	-2	5
C#CCOCCOCCOCCNc1nc(N2CCN(C(=O)CCCCCCCCCCNC(=O)C(CO)n3cc(CCCSC)nn3)CC2)nc(N2CCN(C(=O)CCCCCCCCCCNC(=O)C(CCCCN)n3cc(CCO)nn3)CC2)n1 (stereo unspecified)	x	x	x	x	6
Cc1nc2ccc(C(=O)NCc3ccc4c(c3)OCO4)cc2s1	-10	589*	2	-3	1
Cc1cc(C)c2sc(NNC(=O)c3ccc(S(=O)(=O)N4CCc5ccccc5C4)cc3)nc2c1	-6	364*	-1	26	2
O=C(Nc1ncc([N+](=O)[O-])s1)c1ccc2c(c1)OCO2	31*	-4	13	7	x
CCN(Cc1ccccc1)c1ccc(C=NNC(=O)c2cccc(S(=O)(=O)N3CCOCC3)c2)cc1	x	x	x	x	4
Cc1ccccc1C=CC1=NCCN1	x	x	x	x	5
CN(C)C1C(=O)C(C(N)=O)=C(O)C2(O)C(=O)C3=C(O)c4c(O)cccc4C(C)(O)C3C(O)C12 (stereo unspecified)	-6	7	73	8	x
COC(=O)[C@@]1(Cc2ccc(OC)cc2)C2C(=CC(=O)C2CC(=O)C(=O)N2CCCC2)CN1C(=O)c1ccccc1 (stereo partly specified)	x	x	x	x	3
O=c1[nH]c(=O)n([C@H]2C[C@H](O)[C@@H](CO)O2)cc1I	x	76*	-6	1	x
C=CCN(c1ccccc1)S(=O)(=O)c1cccc(C(=O)NNC(=O)c2ccccc2O)c1	15	92*	-5	7	8
CN(C(=O)c1ccc(NC(=O)Cc2ccc(NC(=O)C3CCN(C(=O)C4CCC4)CC3)cc2)cc1)C1CC1	x	0	3	2	17
CCCSc1ccc([C@H]2N[C@@](CC(C)C)(C(=O)OC)[C@H]3C(=O)N(C)C(=O)[C@@H]23)cc1	3	-1	-5	-2	x
CC(C)CCNC(=S)Nc1ccc([N+](=O)[O-])cc1	5	128*	7	8	-5
O=c1c(=Cc2ccc(O)cc2)sc2nc3cc(Br)cnc3n12	x	x	x	x	-3
O=c1ccn(C2OC(CO)C(O)C2O)c(=O)[nH]1 (stereo unspecified)	x	x	x	x	11
Cc1ccccc1-c1cc(-c2ccccc2O)on1	12	32*	64	2	12
